Reference: the supplement of paper PMC4466140

Experiments:
Assay in all cases: SPOT peptide array binding signal intensity (averaged, normalized) (arbitrary units (background-subtracted, floor 0; scale differs between SH3 domains)); higher = stronger binding of the SH3 domain to the peptide
AgAbp1 = target: AgAbp1
Outline: (§1)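 Cellulose membranes carried synthetic 15-mer peptides with cysteines swapped for serines. These were incubated overnight at 4°C with 10 μg/ml of GST-fused SH3 domains from four yeast species in TBS-based blocking buffer. Binding signal, detected with anti-GST antibody and quantified in Genespotter, is the normalized, background-subtracted spot intensity averaged over replicates, in arbitrary units specific to each domain.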

AgBbc1 = target: AgBbc1
Outline: as §1

AgBem1-D1 = target: AgBem1-D1
Outline: as §1

AgBzz1-D1 = target: AgBzz1-D1
Outline: as §1

AgBzz1-D2 = target: AgBzz1-D2
Outline: as §1

AgCyk3 = target: AgCyk3
Outline: as §1

AgFus1 = target: AgFus1
Outline: as §1

AgHof1 = target: AgHof1
Outline: as §1

AgHse1 = target: AgHse1
Outline: as §1

AgLsb1 = target: AgLsb1
Outline: as §1

AgLsb4 = target: AgLsb4
Outline: as §1

AgMyo5 = target: AgMyo5
Outline: as §1

AgNbp2 = target: AgNbp2
Outline: as §1

AgRvs167 = target: AgRvs167
Outline: as §1

AgSho1 = target: AgSho1
Outline: as §1

AgSla1-D1-D2 = target: AgSla1-D1-D2
Outline: as §1

AgSla1-D3 = target: AgSla1-D3
Outline: as §1

CaAbp1-D1 = target: CaAbp1-D1
Outline: as §1

CaAbp1-D2 = target: CaAbp1-D2
Outline: as §1

CaBbc1 = target: CaBbc1
Outline: as §1

CaBem1-D1 = target: CaBem1-D1
Outline: as §1

CaBzz1-D1 = target: CaBzz1-D1
Outline: as §1

CaBzz1-D2 = target: CaBzz1-D2
Outline: as §1

CaCyk3 = target: CaCyk3
Outline: as §1

CaFus1 = target: CaFus1
Outline: as §1

CaHof1 = target: CaHof1
Outline: as §1

CaHse1 = target: CaHse1
Outline: as §1

CaLsb1 = target: CaLsb1
Outline: as §1

CaLsb4 = target: CaLsb4
Outline: as §1

CaMyo5 = target: CaMyo5
Outline: as §1

CaNbp2 = target: CaNbp2
Outline: as §1

CaRvs167 = target: CaRvs167
Outline: as §1

CaRvs167-3 = target: CaRvs167-3
Outline: as §1

CaSho1 = target: CaSho1
Outline: as §1

CaSla1-D1-D2 = target: CaSla1-D1-D2
Outline: as §1

CaSla1-D3 = target: CaSla1-D3
Outline: as §1

ScAbp1 = target: ScAbp1
Outline: as §1

ScBbc1 = target: ScBbc1
Outline: as §1

ScBem1-D1 = target: ScBem1-D1
Outline: as §1

ScBzz1-D1 = target: ScBzz1-D1
Outline: as §1

ScBzz1-D2 = target: ScBzz1-D2
Outline: as §1

ScCyk3 = target: ScCyk3
Outline: as §1

ScFus1 = target: ScFus1
Outline: as §1

ScHof1 = target: ScHof1
Outline: as §1

ScHse1 = target: ScHse1
Outline: as §1

ScLsb1 = target: ScLsb1
Outline: as §1

ScLsb2 = target: ScLsb2
Outline: as §1

ScLsb3 = target: ScLsb3
Outline: as §1

ScLsb4 = target: ScLsb4
Outline: as §1

ScMyo3 = target: ScMyo3
Outline: as §1

ScMyo5 = target: ScMyo5
Outline: as §1

ScNbp2 = target: ScNbp2
Outline: as §1

ScPex13 = target: ScPex13
Outline: as §1

ScRvs167 = target: ScRvs167
Outline: as §1

ScSho1 = target: ScSho1
Outline: as §1

ScSla1-D1-D2 = target: ScSla1-D1-D2
Outline: as §1

ScSla1-D3 = target: ScSla1-D3
Outline: as §1

SpAbp1-D1 = target: SpAbp1-D1
Outline: as §1

SpBbc1 = target: SpBbc1
Outline: as §1

SpBzz1-D1 = target: SpBzz1-D1
Outline: as §1

SpBzz1-D2 = target: SpBzz1-D2
Outline: as §1

SpCyk3 = target: SpCyk3
Outline: as §1

SpHof1 = target: SpHof1
Outline: as §1

SpHof1-2 = target: SpHof1-2
Outline: as §1

SpHof1-3 = target: SpHof1-3
Outline: as §1

SpHse1 = target: SpHse1
Outline: as §1

SpLsb1 = target: SpLsb1
Outline: as §1

SpLsb4 = target: SpLsb4
Outline: as §1

SpMyo1 = target: SpMyo1
Outline: as §1

SpNbp2 = target: SpNbp2
Outline: as §1

SpPex13 = target: SpPex13
Outline: as §1

SpRvs167 = target: SpRvs167
Outline: as §1

SpSla1-D1-D2 = target: SpSla1-D1-D2
Outline: as §1

SpSla1-D3 = target: SpSla1-D3
Outline: as §1

Binder: DFTLPPPPPPPGLDE
- SPOT peptide array binding signal intensity (AgAbp1): 5
- SPOT peptide array binding signal intensity (AgBbc1): ≤ 0
- SPOT peptide array binding signal intensity (AgBem1-D1): ≤ 0
- SPOT peptide array binding signal intensity (AgBzz1-D1): ≤ 0
- SPOT peptide array binding signal intensity (AgBzz1-D2): ≤ 0
- SPOT peptide array binding signal intensity (AgCyk3): ≤ 0
- SPOT peptide array binding signal intensity (AgFus1): ≤ 0
- SPOT peptide array binding signal intensity (AgHof1): 57.5
- SPOT peptide array binding signal intensity (AgHse1): ≤ 0
- SPOT peptide array binding signal intensity (AgLsb1): 2
- SPOT peptide array binding signal intensity (AgLsb4): ≤ 0
- SPOT peptide array binding signal intensity (AgMyo5): 1550
- SPOT peptide array binding signal intensity (AgNbp2): 32.5
- SPOT peptide array binding signal intensity (AgRvs167): 1.67
- SPOT peptide array binding signal intensity (AgSho1): 2
- SPOT peptide array binding signal intensity (AgSla1-D1-D2): 1
- SPOT peptide array binding signal intensity (AgSla1-D3): 0.5
- SPOT peptide array binding signal intensity (CaAbp1-D1): ≤ 0
- SPOT peptide array binding signal intensity (CaAbp1-D2): ≤ 0
- SPOT peptide array binding signal intensity (CaBbc1): ≤ 0
- SPOT peptide array binding signal intensity (CaBem1-D1): 0.5
- SPOT peptide array binding signal intensity (CaBzz1-D1): 136
- SPOT peptide array binding signal intensity (CaBzz1-D2): 5.5
- SPOT peptide array binding signal intensity (CaCyk3): ≤ 0
- SPOT peptide array binding signal intensity (CaFus1): ≤ 0
- SPOT peptide array binding signal intensity (CaHof1): ≤ 0
- SPOT peptide array binding signal intensity (CaHse1): ≤ 0
- SPOT peptide array binding signal intensity (CaLsb1): 0.5
- SPOT peptide array binding signal intensity (CaLsb4): ≤ 0
- SPOT peptide array binding signal intensity (CaMyo5): 8

Binder: VKPRQLFPIPLNKVD
- SPOT peptide array binding signal intensity (AgAbp1): 5
- SPOT peptide array binding signal intensity (AgBbc1): ≤ 0
- SPOT peptide array binding signal intensity (AgBem1-D1): 14.5
- SPOT peptide array binding signal intensity (AgBzz1-D1): 61
- SPOT peptide array binding signal intensity (AgBzz1-D2): 40.5
- SPOT peptide array binding signal intensity (AgCyk3): ≤ 0
- SPOT peptide array binding signal intensity (AgFus1): 23
- SPOT peptide array binding signal intensity (AgHof1): 56.2
- SPOT peptide array binding signal intensity (AgHse1): 60.5
- SPOT peptide array binding signal intensity (AgLsb1): 1600
- SPOT peptide array binding signal intensity (AgLsb4): ≤ 0
- SPOT peptide array binding signal intensity (AgMyo5): 1
- SPOT peptide array binding signal intensity (AgNbp2): 18
- SPOT peptide array binding signal intensity (AgRvs167): 5
- SPOT peptide array binding signal intensity (AgSho1): 8
- SPOT peptide array binding signal intensity (AgSla1-D1-D2): 1
- SPOT peptide array binding signal intensity (AgSla1-D3): 8.5
- SPOT peptide array binding signal intensity (CaAbp1-D1): 98
- SPOT peptide array binding signal intensity (CaAbp1-D2): 43
- SPOT peptide array binding signal intensity (CaBbc1): 9
- SPOT peptide array binding signal intensity (CaBem1-D1): 14
- SPOT peptide array binding signal intensity (CaBzz1-D1): 110
- SPOT peptide array binding signal intensity (CaBzz1-D2): 59
- SPOT peptide array binding signal intensity (CaCyk3): ≤ 0
- SPOT peptide array binding signal intensity (CaFus1): 138
- SPOT peptide array binding signal intensity (CaHof1): 2
- SPOT peptide array binding signal intensity (CaHse1): 3.25
- SPOT peptide array binding signal intensity (CaLsb1): 0.5
- SPOT peptide array binding signal intensity (CaLsb4): 7
- SPOT peptide array binding signal intensity (CaMyo5): 1
- SPOT peptide array binding signal intensity (CaNbp2): 105
- SPOT peptide array binding signal intensity (CaRvs167): 54.5
- SPOT peptide array binding signal intensity (CaRvs167-3): 3
- SPOT peptide array binding signal intensity (CaSho1): 30
- SPOT peptide array binding signal intensity (CaSla1-D1-D2): ≤ 0
- SPOT peptide array binding signal intensity (CaSla1-D3): 3.25
- SPOT peptide array binding signal intensity (ScAbp1): 71
- SPOT peptide array binding signal intensity (ScBbc1): ≤ 0
- SPOT peptide array binding signal intensity (ScBem1-D1): ≤ 0
- SPOT peptide array binding signal intensity (ScBzz1-D1): 17
- SPOT peptide array binding signal intensity (ScBzz1-D2): 135
- SPOT peptide array binding signal intensity (ScCyk3): 3
- SPOT peptide array binding signal intensity (ScFus1): 11
- SPOT peptide array binding signal intensity (ScHof1): 3.75
- SPOT peptide array binding signal intensity (ScHse1): 196
- SPOT peptide array binding signal intensity (ScLsb1): 374
- SPOT peptide array binding signal intensity (ScLsb2): 201
- SPOT peptide array binding signal intensity (ScLsb3): 54.5
- SPOT peptide array binding signal intensity (ScLsb4): ≤ 0
- SPOT peptide array binding signal intensity (ScMyo3): 2
- SPOT peptide array binding signal intensity (ScMyo5): 4
- SPOT peptide array binding signal intensity (ScNbp2): 18
- SPOT peptide array binding signal intensity (ScPex13): 1.5
- SPOT peptide array binding signal intensity (ScRvs167): 48.3
- SPOT peptide array binding signal intensity (ScSho1): 139
- SPOT peptide array binding signal intensity (ScSla1-D1-D2): 1.5
- SPOT peptide array binding signal intensity (ScSla1-D3): ≤ 0
- SPOT peptide array binding signal intensity (SpAbp1-D1): 29
- SPOT peptide array binding signal intensity (SpBbc1): ≤ 0
- SPOT peptide array binding signal intensity (SpBzz1-D1): 156
- SPOT peptide array binding signal intensity (SpBzz1-D2): ≤ 0
- SPOT peptide array binding signal intensity (SpCyk3): ≤ 0
- SPOT peptide array binding signal intensity (SpHof1): 11.5
- SPOT peptide array binding signal intensity (SpHof1-2): 5.5
- SPOT peptide array binding signal intensity (SpHof1-3): 310
- SPOT peptide array binding signal intensity (SpHse1): 84.5
- SPOT peptide array binding signal intensity (SpLsb1): 133
- SPOT peptide array binding signal intensity (SpLsb4): 28.5
- SPOT peptide array binding signal intensity (SpMyo1): 3.25
- SPOT peptide array binding signal intensity (SpNbp2): 21.5
- SPOT peptide array binding signal intensity (SpPex13): 6
- SPOT peptide array binding signal intensity (SpRvs167): 10
- SPOT peptide array binding signal intensity (SpSla1-D1-D2): ≤ 0
- SPOT peptide array binding signal intensity (SpSla1-D3): ≤ 0
